# Results reported in PubChem BioAssay.
# “And” between values parts separate entries of the source, which are not always exact repeats. Identical values can stand only once.
# Experiment: modulators of S6 phosphorylation in cells, primary screen, cell-based, A549, cytoblot, luminescence, serum-stimulated (AID 1158);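 also: serum-stimulated A549 lung adenocarcinoma cells; signal is phosphorylated S6 detected by cytoblot immunostaining with HRP secondary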
# Conditions: A549 phospho-S6 cytoblot, 5 h, higher = more signal
row,SMILES,z-score
1,CC(CO)N1C(=O)[C@@H]2C3C(=O)OCCC=C[C@H]3OC23C=CCN(c2ccc(Cl)cc2)C(=O)[C@@H]13 (some centres undefined),-0.7 and -0.574
2,CCOC(=O)NN=C1C[C@@H](O)[C@@H](O)[C@@H]2[C@@H]3C(=O)N(Cc4ccc5c(c4)OCO5)C(=O)[C@@H]3CC[C@@H]12,-0.403
3,C=CCN(C(=O)C(c1cccs1)N(C(=O)/C=C\C(=O)O)c1ccc(CCO)cc1)C(C)(C)C (centres undefined),1.36 and 0.123
4,C=CCN(C(=O)C(c1cccs1)N(C(=O)/C=C\C(=O)O)c1c(Cl)cccc1CO)C(C)(C)C (centres undefined),-0.483 and -0.409
5,C=CCN(CCCCC)C(=O)C1N(c2c(Cl)cccc2CO)C(=O)C2C(C(=O)O)C3C=CC21O3 (centres undefined),0.0308 and 0.765
6,C=CCN(CCCC)C(=O)C(c1cccs1)N(CCOCCO)C(=O)/C=C\C(=O)O (centres undefined),1.05 and 1.65
7,CCCCCN1CC=CC23O[C@@H]4C=CCCOC(=O)C4[C@H]2C(=O)N(C(C)CO)[C@@H]3C1=O (some centres undefined),0.154 and 0.166
8,COC(=O)[C@H](C)NC(=O)CCC1CC(OC(=O)NCCc2ccc(F)cc2)CC2(CCCC(COC(=O)NCCCN3CCCC3=O)O2)O1 (some centres undefined),0.244
9,COC(=O)C1=C(C)N(Cc2ccccc2)C2=C(C(C)=O)C[C@@](O)(C(=O)OC)C(=O)N2[C@@H]1c1ccccc1,0.268 and 2.46
10,C=CCN(CCCCC)C(=O)C(c1cccs1)N(C(=O)/C=C\C(=O)O)c1c(Cl)cccc1CO (centres undefined),-0.122 and -0.137
11,CC(C)CON=C1C[C@@H](O)[C@@H](O)[C@@H]2[C@@H]3C(=O)N(c4cccc(Oc5ccccc5)c4)C(=O)[C@@H]3CC[C@H]12,-0.157
12,C=CCN(C(=O)C(c1cccs1)N(C(=O)/C=C\C(=O)O)C(C)(C)CO)c1ccc(OC)cc1 (centres undefined),1.97 and 1.04
13,CCCNC(=O)OC[C@H]1O[C@H](CCON=C(C)CCN2CCc3nc(-c4ccccc4)c(-c4ccccc4)cc3C2)C=C[C@@H]1Oc1ccc(OC)cc1,0.0851
14,C=CC[C@@H](O)c1ccc(O)c(F)c1,0.0996 and 0.266
15,C=CCN(Cc1ccccc1)C(=O)C(c1cccs1)N(C(=O)/C=C\C(=O)O)c1c(Cl)cccc1CO (centres undefined),0.0278 and -0.193
16,CC(C)[Si]1(C(C)C)OCc2cc(CCCc3cc4c(c(CCc5ccccc5)n3)[Si](C(C)C)(C(C)C)OC4)nc(CCc3ccccc3)c21,0.0671 and -0.999
17,COC(=O)[C@@]1(Cc2ccc(F)cc2)[C@H]2c3cc(C(=O)N4CCCC4)n(Cc4c(CO)[nH]cc(C)c4=O)c3C[C@H]2CN1C(=O)c1ccccc1,-0.52 and -0.213
18,C=CCN(C(=O)C1N(c2ccc(CCO)cc2)C(=O)C2C(C(=O)O)C3C=CC21O3)c1ccc(OC)cc1 (centres undefined),0.0631 and 2.4
19,C=CCN(C(=O)C1N(CCOCCO)C(=O)C2C(C(=O)O)C3C=CC21O3)C(C)(C)C (centres undefined),0.0267 and 0.353
20,CCOC(=O)c1ccc(NC(=O)O[C@H]2[C@H](OC(=O)Nc3ccccc3)[C@H](OC(=O)Nc3ccccc3)[C@@H](OC)O[C@@H]2CO)cc1,-0.636 and 0.647

row,SMILES,z-score
1,CC(C)=NOCc1ccc(-c2cn([C@@H]3COC[C@H]3O)nn2)cc1,-0.119
2,C[C@@H]1CC[C@H]2C(=O)O[C@H](CN=[N+]=[N-])CN2[C@H]1c1ccc(Br)cc1,-0.524 and -0.466
3,C=CCN1C(=O)[C@]2(O[C@H](CCn3cc(CCO)nn3)[C@@H]([Si](C)(C)c3ccc(OC)cc3)[C@@H]2C)c2cc(N3C(=O)c4cccc5cccc3c45)ccc21,1.04 and 0.347
4,CC(CO)N1C(=O)[C@@H]2C3C(=O)OCCC=C[C@H]3OC23C=CCN(Cc2ccccc2)C(=O)[C@@H]13 (some centres undefined),-0.388 and -0.526
5,C=CCN(C(=O)C1N(c2c(Cl)cccc2CO)C(=O)C2C(C(=O)O)C3C=CC21O3)C(C)(C)C (centres undefined),0.442 and 1.04
6,O=C1C[C@]2(c3ccc([N+](=O)[O-])cc3)C(=O)N(Cc3ccccc3)c3cc(CO)ccc3[C@H]2N1C1CCCCC1,0.483 and 2.97
7,C[C@@H](ON=C1[C@H]2CCn3c(=O)n(-c4ccccc4)c(=O)n3[C@H]2[C@H](O)[C@@H]2O[C@H]12)c1cn([C@H](CO)Cc2ccccc2)nn1,0.164
8,C=CCN(CCCC)C(=O)C1N(C(C)(C)CO)C(=O)C2C(C(=O)O)C3C=CC21O3 (centres undefined),0.301 and -0.335
9,COC(=O)[C@@]1(Cc2ccccc2)[C@H]2c3cc(C(=O)N(C)C)n(C[C@H](O)CO)c3C[C@H]2CN1C(=O)c1ccccc1,-0.0187 and -0.333
10,C[C@@H]1CN2[C@@H](CC[C@@H](C)[C@@H]2c2ccc(Br)cc2)C(=O)O1,-0.0649 and 1.61
11,COC(=O)C1=C(C)N(Cc2ccccc2)[C@]23O[C@](C(=O)OC)(C(=O)N2[C@@H]1c1ccccc1)[C@@H](C(=O)OC)[C@H]3C(=O)OC,-0.046 and 0.635
12,C=CCN(Cc1ccccc1)C(=O)C1N(c2ccc(CCO)cc2)C(=O)C2C(C(=O)O)C3C=CC21O3 (centres undefined),-0.0071 and 0.775
13,CCOC(=O)C[C@H]1[C@H](OC(=O)c2ccccc2-c2ccccc2)[C@@H](NC(=O)Cc2ccc(OC)cc2)c2cc(OCCCO)ccc2N1C(=O)c1ccc2ccccc2n1,0.661 and 0.0515
14,CC(C)CCN1CCc2nc(-c3ccccc3)c3c(c2C1)CO[C@@H](C)C3,-0.768
15,CCOC(=O)[C@@H]1CC=C2CC1C(=O)N1CCC[C@@H]1[C@H]2O[Si](C)(C)C(C)(C)C (some centres undefined),0.308 and -0.0299
16,COC(=O)[C@@]1(Cc2ccc(OC)cc2)[C@H]2c3cc(C(=O)N(C)C)n(Cc4ccc(O)c(OC)c4)c3C[C@H]2CN1C(=O)c1ccccc1,0.217 and 0.749
17,CO[C@H]1COC(=O)CC=C[C@H](C)[C@H](OC)COC(=O)[C@@H](C)COC(=O)CC=C[C@@H]1C,-0.0498 and 0.833
18,CCOC(=O)C[C@H]1[C@H](OC(=O)c2ccccc2-c2ccccc2)[C@@H](NC(=O)c2ccccc2)c2cc(OCCCO)ccc2N1C(=O)c1ccc2ccccc2n1,0.649 and -0.172
19,C=CCN(CCCC)C(=O)C1N(c2c(Cl)cccc2CO)C(=O)C2C(C(=O)O)C3C=CC21O3 (centres undefined),-0.352 and 0.113
